HT1080NT lethal – kills 2HG-producing HT-1080-NT fibrosarcoma cells | HT-1080-NT fibrosarcoma viability, CellTiter-Glo ATP luminescence, 48 h | Potency, µM (titrated, usually from 46.1 µM), most hits filed as cytotoxic | 360,000 tested, 1.6% active | AID 686970;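 further: NT is the 2HG producing partner of a matched IDH1 knockdown line; nearly all actives have a fitted effect of over 55% in size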
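A 48-hour cytotoxicity screen used HT-1080-NT cells plated 2 hours before compound delivery. ATP-based CellTiter-Glo luminescence measured viability, normalized to DMSO and no-cell controls.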
SW480 rerep – DNA re-replication induction in SW480 cells | SW480 DNA re-replication, Hoechst DNA content imaging, 48 h | Potency, µM (titrated, usually from 46.1 µM), usual class: activators | 340,000 tested, 1.8% active | AID 624297; further: nearly all actives have a fitted effect of over 55% in size
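Hoechst fluorescence of nuclei (405 nm excitation, 500-530 nm emission) measured by plate-scanning imager after 48 hr compound exposure at 37 C; re-replication scored as increased number of nuclei with elevated intensity.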
KB-V1 cytotox – KB-V1 MDR subline cytotoxicity; 400,000 tested, 3.4% active; KB-V1 MDR cells viability, CellTiter-Glo, 72 h; AID 1347076; Potency, µM (highest dose often 46.1 µM), usual class: cytotoxic; further: nearly all actives have a fitted effect of over 60% in size
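Drug-selected KB-V1 cells, grown in DMEM lacking phenol red with 10% FBS, receive compound titrations; after three days at 37 degrees C, surviving cell ATP is quantified by CellTiter-Glo luminescence and responses normalized and curve-fitted.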
HT1080 IDH1KD tx – kills HT-1080 cells with IDH1 knockdown; AID 686971; HT-1080 IDH1 knockdown viability, ATP luminescence, 48 h; Potency, µM (top dose mostly 46.1 µM), hits mostly cytotoxic; 360,000 tested, 2% active
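Assay cells: HT-1080 with IDH1 knockdown, 750 per well, RPMI/5% FBS. Exposure: 48 h at 37 °C following 2 h pre-incubation. Read: CellTiter-Glo luminescence; fitted concentration-response, curve class assigned.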
KB-3-1 cytotox – kills parental KB-3-1 adenocarcinoma cells. 400,000 tested, 1.4% active. Potency, µM (top dose mostly 46.1 µM), usual class: cytotoxic. KB-3-1 viability, CellTiter-Glo ATP luminescence, 72 h; further: nearly all actives have a fitted effect of over 60% in size
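Cytotoxicity in the drug-sensitive parental line KB-3-1 was scored as loss of CellTiter-Glo luminescence following 72 h incubation with compound. Values come from curve fitting of normalized concentration-response data.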
MCF10A rereplic – induces DNA re-replication in MCF 10a normal breast cells; MCF 10A DNA re-replication, Hoechst nuclear intensity, 48 h; Potency, µM (top dose mostly 46.1 µM), actives largely listed as activators; 350,000 tested, 2.9% active; AID 624296; further: nearly all actives have a fitted effect of over 50% in size
Numbers stand for hits; . = inactive; ? = inconclusive; / = not tested or not shown; ! = a repeat was not active. In the library only some 8% were active in any assay of this set; here they are far more common. The call rests on the fitted dose curve; in most records, active means well fitted curve in the direction sought with a large enough effect; inconclusive means small, poorly fitted or top-dose-only effect, or another doubt; inactive means no such curve, though single readings can be large; an effect the other way counts as inactive or inconclusive.

SMILES | HT1080NT lethal | SW480 rerep | KB-V1 cytotox | HT1080 IDH1KD tx | KB-3-1 cytotox | MCF10A rereplic
CCOc1cccc(-c2nnc3sc(-c4cccs4)nn23)c1 | . | . | 5.2µM | . | . | .
CCO[C@@H]1OC(C(=O)NCc2nc3ccccc3[nH]2)=C[C@H](C(C)(C)C)[C@H]1CCCO | 3.26µM | ? | . | 3.26µM | 1.3µM | 4.11µM
Cc1ccc2[nH]c(=O)c(CN(C(=O)c3cccc(Cl)c3)C(C)(C)C)cc2c1 | / | / | . | / | . | /
CCN(CC)c1ccc(-n2c(C)c(C(C)=O)c(C(C)=O)c2C)cc1 | . | . | 18µM | . | ? | .
COC(=O)c1sccc1NC(=O)c1cccnc1 | . | . | . | . | . | .
COc1ccc(C2c3c(ncn(CCCO)c3=N)Oc3ccc4ccccc4c32)cc1OC (configuration not stated) | ? | ? | . | 23µM | ? | ?
CCC1Oc2ccc(C)cc2N(Cc2cccc(C)c2)C1=O (configuration not stated) | . | . | . | . | . | 12µM
Cc1ccc2nc(-c3ccc(NC(=O)CSc4ccccc4)cc3)[nH]c2c1 | ? | . | . | 13µM | . | .
Cc1ccccc1CNC(=O)CN1C(=O)c2ccccc2S1(=O)=O | . | . | . | . | . | .
C/C(=N\Nc1nc2c(s1)CCCC2)c1ccc(Cl)cc1 | 23µM | ? | ? | 23µM | ? | ?
COc1ccc(C(=O)Nc2nc(-c3nnn(-c4cc(OC)ccc4OC)c3C)ns2)cc1 | / | / | . | / | . | /
C=C(/C=C/c1ccc(N(C)C)cc1)c1nc2ccccc2s1 | / | / | ? | / | . | /
CC(C)CNC(=O)COC(=O)c1c2c(nc3ccccc13)/C(=C\c1cccs1)CC2 | . | 6.51µM | ? | ? | . | ?
Brc1cccc[n+]1CCCCCC[n+]1ccccc1Br | / | / | . | / | . | /
COc1ccccc1CN(C)C(=O)C(c1ccccc1)c1ccccc1 | ? | ? | 20.6µM | 16.4µM | ? | ?
CCOc1nc(NC(=O)NS(=O)(=O)Oc2cccc(Cl)c2)nc(-c2ccccc2)n1 | . | . | . | . | 0.0016µM! | .
CCCN1CCCc2cc(CN(CCCN3CCOCC3)C(=O)Nc3ccc(CC)cc3)ccc21 | / | / | . | / | . | /
O=C(CCC(=O)N(CC(=O)NC1CCCC1)c1ccc(F)cc1)Nc1nccs1 | . | . | . | . | . | .
CCn1c(=O)cc(SCC(=O)NCc2ccc(Cl)cc2)c2ccccc21 | / | / | . | / | . | /
Cc1cccc(Cn2ccc(NC(=O)c3ccc4c(c3)OCO4)n2)c1 | . | . | 18µM | . | . | .
CC(C)C(=O)Nc1cccc(COc2ccccc2CN(Cc2ccccc2)C(=O)OC(C)(C)C)c1 | . | ? | ? | . | ? | 11.6µM
COc1cccc(-c2c(C(=O)O)cc(O)c3ccc(OC)cc23)c1 | . | . | . | . | . | .
O=C(C[N+]12CN3CN(CN(C3)C1)C2)c1ccc(O)c(O)c1 | / | / | . | / | . | /
CC(=O)Nc1ccc(NC(=O)C(C)OC(=O)CCc2c[nH]c3ccccc23)cc1 (configuration not stated) | . | . | . | . | . | .
O=C(CCCCCn1c(=S)[nH]c2cc3c(cc2c1=O)OCO3)N1CCN(Cc2ccccc2)CC1 | . | ? | . | . | . | 20.6µM
SMILES | HT1080NT lethal | SW480 rerep | KB-V1 cytotox | HT1080 IDH1KD tx | KB-3-1 cytotox | MCF10A rereplic
COc1ccc(-c2cc(-c3ccccc3)c(C#N)c(SCC(=O)Nc3ncc(C)s3)n2)cc1 | . | ? | ? | . | . | 23.1µM
Cc1ccc2c(=O)c(C(=O)c3cccc(Cl)c3)cn(CC(=O)NC3CCCCC3)c2n1 | / | / | . | / | . | /
O=C1NC(Cc2ccccc2)c2nc3cc(F)c(F)cc3c(=O)n2-c2cc3ccccc3cc21 (configuration not stated) | ? | / | ? | ? | 15µM | /
CCOC(=O)c1[nH]c2ccccc2c1NC(=O)c1ccc(C)c(C)c1 | / | / | . | / | . | /
O=S(=O)(c1cccs1)N1CCN(CCOc2ccc(Cl)cc2)CC1 | . | . | ? | . | ? | .
Cc1ccc(NS(=O)(=O)c2cccc(C(=O)Nc3cc(C)on3)c2)cc1 | . | ? | 4.6µM | . | . | .
CN(C(=O)C1CCCC1)C1CCS(=O)(=O)C1 (configuration not stated) | . | . | . | . | . | .
Brc1ccc2c(c1)OCCOCCOc1cc(Br)ccc1OCCOCCOCCO2 | ? | ? | 2.3µM | 18µM | ? | ?
C=CCOC(=O)C1=C(C)OC(N)=C(C#N)C1c1ccc(OC)c(CSc2ccccn2)c1 (configuration not stated) | . | . | ? | . | . | .
COc1ccc(-c2cc(-c3ccc(F)cc3)nc3c2COc2ccc(F)cc2-3)cc1 | / | / | ? | / | . | /
CN(Cc1ccc(F)cc1)C(=O)C(c1ccccc1)c1ccccc1 | . | ? | . | . | . | .
O=C(CN1CCN(c2ccc(F)cc2)CC1)NCc1ccc(Cl)cc1 | . | . | . | . | . | .
Cc1ccc(CSc2ncnc3ccccc23)cc1 | . | . | . | . | . | .
Cc1ccc(C(=O)NCCSCc2ccccc2)cc1[N+](=O)[O-] | . | . | 21µM | . | . | ?
CCC1CCCCN1CCCNC(=O)c1ccc2c(c1)N(Cc1ccccc1F)C(=O)c1ccccc1S2(=O)=O (configuration not stated) | / | / | . | / | ? | /
NC(=S)N/N=C/c1ccc(-c2ccccc2)o1 | . | . | ? | . | . | 0.73µM
CC(C)(C)c1ccc(C(=O)C[n+]2cc(Br)cc(Br)c2)cc1 | / | / | . | / | . | /
Cc1ccc(NC(=S)NCc2cccs2)c(C)c1 | . | . | . | . | . | .
Cc1ccc(C)c(S(=O)(=O)C(C#N)c2nc3ccccc3nc2N2CCCC2)c1 (configuration not stated) | . | . | . | . | . | .
COc1ccc(-n2cc(CNCCN3CCOC3=O)c(-c3ccccc3Cl)n2)cc1 | . | . | . | . | . | .
CCOc1ccc(NC(=O)c2ccccc2OCC(=O)c2ccccc2)cc1 | . | . | ? | . | . | .
COC1=C(Nc2ccc(O)cc2)C(=O)c2ccccc2C1=O | 10.3µM | ? | ? | 23.1µM | ? | ?
CCN(C(C)=O)c1nc(CSc2nnc(NC(C)C)s2)cs1 | . | . | 23.1µM | . | . | .
Cc1ccc(-n2nc3c(N4CCC(C(=O)N(C)Cc5ccccc5)CC4)nnc(C)c3c2C)cc1 | / | / | . | / | . | /
Cc1cccn2c(=O)c3cc(C(=O)NCCC4=CCCCC4)n(C)c3nc12 | . | ? | . | . | ? | 9.2µM
COc1ccc(-c2cnc(SCC(=O)Nc3ccc4c(c3)OCO4)n2Cc2ccco2)cc1 | ? | . | . | . | . | ?

From PubChem BioAssay
